Out of some 190,000 compounds screened, about 4,100 (2.2%) were called active. This is one part of a sample in which actives are shown more often than they occur. A number with no mark means an inactive call.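 The calls were made as follows: active = thallium flux slope and its plate-corrected score both differing from the plate sample mean at a set confidence after two filtering rounds, in either direction; inactive = the rest.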

Consider 49 compounds from PubChem BioAssay AID1456 (Vanderbilt High Throughput Screening Facility, 2008).

The target of the assay is Solute carrier family 12 member 5 (Homo sapiens) (UniProt Q9H2X9). Put plainly: KCC2 cotransporter modulators, thallium flux, primary screen, cell-based, HEK293 KCC2, FluoZin-2 fluorescence, MLSMR (AID 1456).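 Also: slope of fluorescence scaled to starting intensity during 10 to 20 s after thallium.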 The note with it: KCC2 cells, thallium flux FluoZin-2 fluorescence; at 10 µM.
Chain of Solute carrier family 12 member 5 (Homo sapiens) (Q9H2X9 whole entry, looked up): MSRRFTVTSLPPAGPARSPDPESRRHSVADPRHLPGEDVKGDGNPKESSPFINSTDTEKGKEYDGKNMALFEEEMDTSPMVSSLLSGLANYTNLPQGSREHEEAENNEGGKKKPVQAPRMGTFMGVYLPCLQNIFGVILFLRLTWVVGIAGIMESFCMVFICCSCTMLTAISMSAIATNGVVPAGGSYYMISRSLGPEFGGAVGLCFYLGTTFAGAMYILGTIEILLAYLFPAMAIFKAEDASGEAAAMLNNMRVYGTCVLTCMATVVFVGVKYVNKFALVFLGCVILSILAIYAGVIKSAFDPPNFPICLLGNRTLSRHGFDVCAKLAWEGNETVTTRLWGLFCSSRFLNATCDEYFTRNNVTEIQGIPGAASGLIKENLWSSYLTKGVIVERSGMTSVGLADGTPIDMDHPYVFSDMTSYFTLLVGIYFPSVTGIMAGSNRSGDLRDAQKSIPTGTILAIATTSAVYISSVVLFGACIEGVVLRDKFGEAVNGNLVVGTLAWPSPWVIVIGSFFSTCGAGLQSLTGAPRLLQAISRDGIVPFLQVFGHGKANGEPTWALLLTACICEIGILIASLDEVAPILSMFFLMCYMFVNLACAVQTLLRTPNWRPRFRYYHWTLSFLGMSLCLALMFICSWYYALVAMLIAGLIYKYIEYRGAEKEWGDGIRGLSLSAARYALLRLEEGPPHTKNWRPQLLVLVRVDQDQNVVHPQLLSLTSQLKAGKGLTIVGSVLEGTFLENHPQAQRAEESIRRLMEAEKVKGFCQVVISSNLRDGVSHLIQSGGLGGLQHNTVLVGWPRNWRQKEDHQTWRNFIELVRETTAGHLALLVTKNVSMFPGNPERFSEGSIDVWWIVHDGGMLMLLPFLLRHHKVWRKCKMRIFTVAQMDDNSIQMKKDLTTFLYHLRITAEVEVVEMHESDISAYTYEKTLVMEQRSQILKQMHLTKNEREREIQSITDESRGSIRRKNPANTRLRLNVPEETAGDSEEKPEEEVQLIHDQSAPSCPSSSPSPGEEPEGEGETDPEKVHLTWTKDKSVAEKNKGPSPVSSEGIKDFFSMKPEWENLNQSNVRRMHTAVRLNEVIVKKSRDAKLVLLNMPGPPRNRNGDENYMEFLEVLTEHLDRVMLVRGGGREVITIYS
As to `CCOC(=O)C(=Cc1ccccc1OC)C(=O)OCC`, the B-score of Tl+ flux slope (higher = more flux/activation; lower = inhibition) was -0.438.
Consider `CC(=O)NC(=S)NNC(=O)c1ccc(Br)cc1`, for which the B-score of Tl+ flux slope (higher = more flux/activation; lower = inhibition) was 5.47 (active).
Regarding `CCCCN1CCNC1=S`, the B-score of Tl+ flux slope (higher = more flux/activation; lower = inhibition) was -0.472.
As for `O=C(Nc1cccc(S(=O)(=O)NC2=NCCC2)c1)C1CCCCC1`, the B-score of Tl+ flux slope (higher = more flux/activation; lower = inhibition) is 0.665.
Turning to `Cc1ccc(OCC(=O)N2CCN(C(=O)c3cccnc3)CC2)cc1`, the B-score of Tl+ flux slope (higher = more flux/activation; lower = inhibition) is 2.71 (active).
With `COc1ccc(Cl)cc1CSc1ncn[nH]1` the figure was -1.03.
For `Cc1ccc(NNC(=O)C2CCC2)cc1C` the value was 0.435; for `C=CCNC(=O)COC(=O)CNC(=O)c1cc(Cl)cc([N+](=O)[O-])c1`, 0.057; for `Cc1nc(N)sc1N=Nc1c(C)n(C)n(-c2ccccc2)c1=O`, 0.0239.
As to `c1nnc2c3c4c(sc3ncn12)CCC4`, the B-score of Tl+ flux slope (higher = more flux/activation; lower = inhibition) is -0.0315.
Take `CCOC(=O)NNC(=O)c1ccc(Cl)cc1`: the B-score of Tl+ flux slope (higher = more flux/activation; lower = inhibition) is 0.095.
For `CCOC(=O)c1ccc(N=C2SC(C(=O)NC)CC(=O)N2CCc2ccccc2)cc1` (centres undefined) the value was 0.234; for `O=C(NC(Nc1nc2ccc([N+](=O)[O-])cc2s1)(C(F)(F)F)C(F)(F)F)c1ccccc1`, 18.8 (active); for `O=S(=O)(c1ccccc1)N1CN(Cc2ccc(F)cc2)c2nc3ccccc3nc21`, -1.17.
With `CCN(CC)C(=O)CS(=O)CC(=O)Nc1cc(OCCOC)c(Cl)cc1Cl` (centres undefined) the figure was -0.00564.
With `CCC(CC)NC(=O)CSc1nnc(-c2c[nH]c3ccccc23)o1` the figure was -3.08 (active); with `O=C(Nc1ccc([N+](=O)[O-])cc1)C1CC12CCC2` (centres undefined), -0.552; with `Cc1ccc(S(=O)(=O)NC2(C(F)(F)F)NC(=O)N(CCc3ccccc3)C2=O)cc1` (centres undefined), -0.615.
For `O=c1c(-c2ccc(Cl)cc2)[n+]([O-])c2ccccc2n1OCc1nc2ccccc2[nH]1`, the B-score of Tl+ flux slope (higher = more flux/activation; lower = inhibition) was 2.99.
With `Cc1cc(C)cc(NC(=O)Cn2cnc3c(nnn3Cc3ccc(F)cc3)c2=O)c1` the figure was 0.19; with `C/C(=N\Nc1cccc(C(=O)O)c1)c1ccc2c(c1)Nc1ccccc1S2`, -3.29; with `CC(CO)(CO)NC(=O)c1ccc(=O)[nH]n1`, -0.424.
With `Cc1ccc(-n2[nH]c(C)c(/C=N/N3C(=O)c4cccc5cccc(c45)C3=O)c2=O)cc1` the figure was 41.4 (active); with `S=c1[nH]nc(Nc2ccccc2)s1`, -8.06 (active); with `CN1CCN(c2ccc(S(=O)(=O)N3CCOCC3)cc2NC(=O)CCc2ccccc2)CC1`, 0.193.
`Cc1ccc(Oc2cnn(-c3ccccc3)c(=O)c2Br)cc1`: the B-score of Tl+ flux slope (higher = more flux/activation; lower = inhibition) was -2.71.
For `CC(/C=C/c1ccco1)=N/NC(=O)C1COc2ccccc2O1` (centres undefined) the value was 0.221; for `COC(=O)c1cccnc1NC(=S)NC(C)C`, 37.7 (active).
For `CC1(C)CCSC(/C=C/c2ccccc2)=N1` the value was -1.21.
With `O=C(CN1C(=O)COc2ccccc21)Nc1ccc(F)cc1` the figure was 0.048; with `Cc1ccc(-c2cc(C(=O)N3CCc4ccccc4C3)no2)cc1`, 0.312; with `O=C(NNS(=O)(=O)c1ccccc1C(F)(F)F)c1cc2ncc(C(F)(F)F)cc2s1`, -0.726.
Regarding `O=C(CCSc1ccccc1)N1CCN(c2ccccc2F)CC1`, the B-score of Tl+ flux slope (higher = more flux/activation; lower = inhibition) is -1.46.
Take `NS(=O)(=O)c1ccc(NC(=S)NC(=O)c2cccc(Br)c2)cc1`: the B-score of Tl+ flux slope (higher = more flux/activation; lower = inhibition) was 1.13.
Turning to `O=c1[nH]c2ccccc2s1`, the B-score of Tl+ flux slope (higher = more flux/activation; lower = inhibition) was 10.2 (active).
With `COCCCn1c(-c2cccs2)nc2nc3ccccc3nc21` the figure was 0.0602; with `c1ccc2c(C[n+]3csc4ccccc43)cccc2c1`, 4.99 (active).
For `O=C(Nc1ccccc1)N1CCN(Cc2ccccc2)CC1` the value was -0.481; for `CCCCC(CC)CNC(=O)CCCCn1c(=O)[nH]c2ccsc2c1=O` (centres undefined), -0.707.
For `COC(=O)C1=C(N)Oc2cc(C)[nH]c(=O)c2C1c1ccc(Cl)cc1` (centres undefined) the value was -2.12.
For the compound `O=C(COC(=O)c1ccccc1C(=O)c1ccccc1)c1ccco1`, the B-score of Tl+ flux slope (higher = more flux/activation; lower = inhibition) was -0.42.
For `Cn1nccc1NS(=O)(=O)c1ccc(F)cc1` the value was 0.158; for `Cc1nc2ccccc2cc1C(=O)N/N=C/c1ccc([N+](=O)[O-])cc1`, -1.83; for `O=C(O)CCSc1nnc(-c2ccccc2)n1-c1ccccc1`, 0.407.
For `Cc1[nH]n(-c2ccccc2)c(=O)c1N=Nc1ccccc1C(=O)N1CCCCC1` the value was 5.68 (active); for `COc1ccc(S(=O)(=O)Nc2ccc(O)c(Sc3nc4ccccc4s3)c2)cc1`, -1.09.
For `Cc1cc(C)cc(NC(=O)NC2CCN(CC(=O)Nc3cccc(Cl)c3C)CC2)c1` the value was 0.963; for `Cc1ccc(NC(=S)NC2CCCC2)cc1`, -0.0505; for `Cc1ccc(-c2n[nH]c(=S)n2/N=C/c2cc3c(cc2[N+](=O)[O-])OCO3)cc1`, 0.106.
